From PubChem BioAssay (NCATS)
Several values for one entry are separate records, joined by “and”; a condition that tells them apart may be missing. Equal values may be shown once. Records with an inconclusive call do not appear. More than one record can exist for a structure, and the calls need not agree. Activity calls are given as the source filed them. Unless noted, calls follow the shape of the dose curve; as a rule, active = well fitted curve in either direction with a large enough effect (not every such curve was filed as active); inconclusive = small, poorly fitted or top-dose-only effect, or another doubt; inactive = flat fitted curve, though single readings scatter.

Legend:
[1] = AP1 Signaling Pathway (AID 357); settings: ME-180 AP-1-bla reporter, EGF-induced, beta-lactamase ratio, 5 h; also: % is scaled to controls: 0 for no effect and ±100 for the full control effect
Procedure, shortened: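 AP-1-bla ME-180 cells with beta-lactamase reporter under AP-1 response element, stimulated with EC50 EGF; compounds titrated, 5 hours at 37 degrees Celsius. CCF4 read at 460/530 nm ratio; positive and negative modulators judged by AC50.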

[2] = biological target: Cytochrome P450 1A2 (Homo sapiens) (UniProt P05177); experiment: p450-cyp1a2 (AID 410; calls by dose curve; also: potency is read from the fitted curve at half-maximal effect;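 as to activity change, negative = inhibition: -100% = full effect of reference inhibitor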); settings: recombinant CYP1A2, luciferin-ME demethylation, luminescence; series mostly up to 57 µM
Procedure, shortened: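 Human CYP1A2 (20nM) demethylated Luciferin-ME at its Km (100uM) in 100mM KPO4. After 10 min compound preincubation, NADPH regeneration ran the reaction 60 min at room temperature. Luciferin was read by luminescence, normalized to 57 uM furafylline.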

[3] = NFAT Signaling Pathway (AID 444); settings: Jurkat NFAT-bla M1, carbachol, beta-lactamase ratio, 5 h; at 38 µM (top of the series) unless noted;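 also: carbachol stimulus at about its EC50 of 1 µM final; % is scaled to controls: 0 for no effect and ±100 for the full control effect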
Procedure, shortened: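 Read-out: CCF4 FRET ratio (460 nm/530 nm) after 1 h RT dye loading, used for %activity and AC50 from titration series. Cells: Jurkat NFAT-β-lactamase/M1 line, treated with compound plus 1 uM carbachol for 5 h, 37 °C.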

[4] = Stat Signaling Pathway (AID 446); settings: ME-180 (cervical carcinoma) SIE beta-lactamase reporter, IL-6 stimulated, 5 h;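 also: ME-180 cervical cancer cells given 40 pM IL-6 alongside compound; SIE-controlled beta-lactamase reporter measured as 460/530 nm FRET emission ratio; % is scaled to controls: 0 for no effect and ±100 for the full control effect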
Procedure, shortened: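 IL-6/STAT signaling read in ME-180 cells via an SIE beta-lactamase reporter. Stimulus was 40 pM IL-6 (its AC50) for 5 hrs, so both activation and inhibition register.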

[5] = biological target: Glucocorticoid receptor (Homo sapiens) (UniProt P04150); experiment: GR-GFP Redistribution (AID 450;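 active = compounds whose dose series gives a full or clear partial fitted curve of increased nuclear translocation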; also: potency is read from the fitted curve at half-maximal effect); settings: U2OS GR-GFP nuclear translocation, laser cytometry, 2 h
[6] = biological target: Glucocorticoid receptor (Homo sapiens) (UniProt P04150); experiment: GR-EFC Redistribution (AID 451; calls by dose curve; also: potency is read from the fitted curve at half-maximal effect); settings: CHO-K1 GR-EFC translocation, beta-gal luminescence, 2 h
Procedure, shortened: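 Translocation of GR-ED fusion to nuclear EA restores b-gal, read by luminescence after 1 h room-temperature detection. Engineered CHO-K1 biosensor cells, 1,000/well, exposed 2 h at 37 C to titrations up to 46 uM final.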

[7] = biological target: Mitogen-activated protein kinase 10 (Mus musculus) (UniProt Q61831); experiment: JNK3 AlphaScreen Assay (AID 530); settings: JNK3 lysate, c-Jun phosphorylation; series mostly up to 57.1 µM;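 also: kinase came from lysate of stimulated human HepG2 cells; signal reports phosphorylation of biotinylated GST-cJun 1-79 at Ser73 with 10 µM ATP; % is scaled to controls: 0 for no effect and ±100 for the full control effect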
Procedure, shortened: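 Room-temperature AlphaScreen kinase assay; pre-activated HepG2 lysate as JNK3 source, biotin-GST-cJun(1-79) substrate, 10 uM ATP, compound 15 min preincubation.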

[8] = biological target: Lysosomal acid glucosylceramidase (Homo sapiens) (UniProt P04062); experiment: Glucocerebrosidase-p2 (AID 348; in the data active = potency below about 10 µM; also: potency is read from the fitted curve at half-maximal effect); settings: purified GBA, blue fluorogenic substrate, 40 min
Procedure, shortened: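 Compounds titrated from 0.6 nM upwards against 0.2 nM enzyme in pH 5.9 citric acid/KH2PO4, taurocholate, tween-20; blue fluorogenic substrate 80 uM, 40 min room temperature, stopped and read Ex 365/Em 440 for AC50.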

[9] = Cell Viability - BJ (AID 421; calls by dose curve;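 also: potency is read from the fitted curve at half-maximal effect; cells exposed to compound for 40 hours at 37 °C before readout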); settings: BJ fibroblast viability, qHTS
Procedure, shortened: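 Quantitative HTS: ATP depletion in BJ cells after 40 hr compound exposure in complete culture medium, detected with CellTiter-Glo; AC50 from standard Hill fits.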

[10] = Cell Viability - Jurkat (AID 426;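 active = dose-dependent loss of cell ATP signal giving a full or clear fitted curve, ranked by lower potency value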; also: potency is read from the fitted curve at half-maximal effect); settings: qHTS
Procedure, shortened: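 Jurkat (clone E6-1, human T-cell leukemia) cells, 5000/well in complete medium, were exposed to compound for 40 hr at 37 °C. Viability was read as intracellular ATP by CellTiter-Glo luminescence; AC50 came from Hill fits of concentration-response data.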

[11] = Cell Viability - Hek293 (AID 427;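 active = compounds whose dose-response curve shows a full or clear partial loss of cell viability, called from curve shape rather than a numeric limit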;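 also: potency is read from the fitted curve at half-maximal effect; cells exposed to compound for 40 hours at 37 °C before reading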); settings: qHTS
Procedure, shortened: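 AC50 values derive from Hill-modelled concentration-response of ATP-based luminescence, normalized between DMSO-only and 100 uM tamoxifen controls. Cells were exposed in complete culture medium for 40 hr at 37 °C before detection.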

[12] = Cell Viability - HepG2 (AID 433; calls by dose curve;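 also: potency is read from the fitted curve at half-maximal effect; potency for ATP loss meaning cytotoxicity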); settings: qHTS
Procedure, shortened: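 Cytotoxicity is scored as loss of intracellular ATP in HepG2 cells exposed to compounds for 40 h. Concentration-response curves, normalized to DMSO and 100 uM tamoxifen, give AC50 values.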

[13] = Cell Viability - MRC5 (AID 434; calls by dose curve;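 also: potency is read from the fitted curve at half-maximal effect; potency reflects cytotoxicity seen as loss of intracellular ATP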); settings: MRC5 lung fibroblast viability, qHTS
Procedure, shortened: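 qHTS cytotoxicity in human lung fibroblast MRC5 cells; 40 hr treatment, 37 °C; cellular ATP by luciferase luminescence; DMSO = 0%, 100 uM tamoxifen = 100% inhibition; Hill-fit AC50.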

[14] = Cell Viability - SK-N-SH (AID 435; calls by dose curve;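 also: potency is read from the fitted curve at half-maximal effect; compound exposure lasted 40 h at 37 °C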); settings: SK-N-SH neuroblastoma cell viability qHTS
Procedure, shortened: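 Cells seeded at 1500 per well and incubated 5 hr at 37 °C. Compound added, then 40 hr at 37 °C. CellTiter-Glo added, 20 min at room temperature, luminescence read.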

[15] = Cell Viability - N2a (AID 540; active = well fitted curve in the direction sought with a large enough effect; an effect the other way counts as inactive or inconclusive; also: potency is read from the fitted curve at half-maximal effect; nearly all actives have a fitted effect of over 45% in size); settings: N2a mouse neuroblastoma cell viability; activity change, negative = cytotoxicity: at 92.2 µM (top of the series)
Procedure, shortened: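 Mouse neuroblastoma N2a cells (1500/well) were preincubated 5 hr at 37 °C, then exposed to compounds for 40 hr at 37 °C in complete medium. Viability was read as intracellular ATP by CellTiter-Glo luminescence; AC50 from Hill fits.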

[16] = Cell Viability - NIH 3T3 (AID 541; active = well fitted curve in the direction sought with a large enough effect; an effect the other way counts as inactive or inconclusive; also: potency is read from the fitted curve at half-maximal effect; nearly all actives have a fitted effect of over 25% in size); settings: NIH 3T3 cell viability, qHTS; activity change, negative = cytotoxicity: at 92.2 µM (top of the series)
Procedure, shortened: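 NIH 3T3 mouse embryo fibroblasts (1000 cells/well) were plated in complete medium and treated with compound for 40 hr at 37 °C. Viability was read as intracellular ATP by CellTiter-Glo luminescence; AC50 values came from Hill-equation fits of concentration-response data.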

[17] = Cell Viability - HUV-EC-C (AID 542; active = well fitted curve in the direction sought with a large enough effect; an effect the other way counts as inactive or inconclusive; also: potency is read from the fitted curve at half-maximal effect; nearly all actives have a fitted effect of over 35% in size); settings: HUV-EC-C endothelial cell viability, qHTS; series mostly up to 92.2 µM
Procedure, shortened: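 HUV-EC-C normal human vascular endothelial cells, 1000 cells/well, pre-incubated 5 hr at 37 °C, then exposed to compounds for 40 hr at 37 °C in complete medium. Viability measured as intracellular ATP by CellTiter-Glo luminescence; AC50 from Hill fits.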

[18] = Cell Viability - H-4-II-E (AID 543; active = well fitted curve in the direction sought with a large enough effect; an effect the other way counts as inactive or inconclusive; also: potency is read from the fitted curve at half-maximal effect; nearly all actives have a fitted effect of over 35% in size); settings: H-4-II-E rat hepatoma viability; series mostly up to 92.2 µM
Procedure, shortened: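 Rat hepatoma H-4-II-E cells (1500/well) were plated, incubated 5 hr at 37 °C, then exposed to compounds for 40 hr at 37 °C. Cellular ATP was read by CellTiter-Glo luminescence; AC50 came from Hill-equation fits of concentration-response data.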

[19] = Cell Viability - SH-SY5Y (AID 544; active = well fitted curve in the direction sought with a large enough effect; an effect the other way counts as inactive or inconclusive; also: potency is read from the fitted curve at half-maximal effect; nearly all actives have a fitted effect of over 55% in size); settings: SH-SY5Y neuroblastoma cell viability; viability change, negative = cytotoxic: at 92.2 µM (top of the series)
Procedure, shortened: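 Human neuroblastoma SH-SY5Y cells (1500/well) in complete medium were exposed to compounds for 40 hr at 37 °C; intracellular ATP was then quantified by CellTiter-Glo luminescence after 20 min at room temperature. AC50 came from Hill-equation concentration-response fits.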

[20] = Cell Viability - Renal Proximal Tubule (AID 545; active = well fitted curve in the direction sought with a large enough effect; an effect the other way counts as inactive or inconclusive; also: potency is read from the fitted curve at half-maximal effect; nearly all actives have a fitted effect of over 40% in size); settings: renal proximal tubule cells viability, primary cells of rat origin; activity change, negative = cytotoxicity: at 91.7 µM (top of the series)
Procedure, shortened: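 Cytotoxicity is scored as a concentration-dependent drop in cellular ATP in primary rat renal proximal tubule cells exposed for 40 hr. AC50 derives from Hill modelling.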

Glucocorticoid receptor (Homo sapiens), sequence (P04150 whole entry, looked up, the tested form may be a part): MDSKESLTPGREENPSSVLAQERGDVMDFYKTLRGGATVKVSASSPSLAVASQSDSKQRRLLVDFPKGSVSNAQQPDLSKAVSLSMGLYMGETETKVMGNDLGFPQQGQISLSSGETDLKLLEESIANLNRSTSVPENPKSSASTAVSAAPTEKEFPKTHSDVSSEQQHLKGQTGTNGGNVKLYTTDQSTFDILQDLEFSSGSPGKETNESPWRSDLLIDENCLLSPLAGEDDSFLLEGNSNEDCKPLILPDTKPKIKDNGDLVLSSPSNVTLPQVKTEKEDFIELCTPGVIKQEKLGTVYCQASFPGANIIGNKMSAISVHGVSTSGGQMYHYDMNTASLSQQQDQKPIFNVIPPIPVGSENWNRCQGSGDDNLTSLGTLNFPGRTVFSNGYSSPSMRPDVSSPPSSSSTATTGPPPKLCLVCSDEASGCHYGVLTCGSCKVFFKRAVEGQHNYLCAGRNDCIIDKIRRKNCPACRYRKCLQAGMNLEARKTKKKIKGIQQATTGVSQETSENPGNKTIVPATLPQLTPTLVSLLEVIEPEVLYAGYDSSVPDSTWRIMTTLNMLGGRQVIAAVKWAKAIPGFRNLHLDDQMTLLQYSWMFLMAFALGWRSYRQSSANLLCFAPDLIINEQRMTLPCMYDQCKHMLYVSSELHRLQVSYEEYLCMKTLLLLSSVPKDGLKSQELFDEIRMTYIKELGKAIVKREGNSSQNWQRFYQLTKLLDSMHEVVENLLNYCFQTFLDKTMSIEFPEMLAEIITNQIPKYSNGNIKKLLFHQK
Cytochrome P450 1A2 (Homo sapiens), sequence (P05177 whole entry, looked up): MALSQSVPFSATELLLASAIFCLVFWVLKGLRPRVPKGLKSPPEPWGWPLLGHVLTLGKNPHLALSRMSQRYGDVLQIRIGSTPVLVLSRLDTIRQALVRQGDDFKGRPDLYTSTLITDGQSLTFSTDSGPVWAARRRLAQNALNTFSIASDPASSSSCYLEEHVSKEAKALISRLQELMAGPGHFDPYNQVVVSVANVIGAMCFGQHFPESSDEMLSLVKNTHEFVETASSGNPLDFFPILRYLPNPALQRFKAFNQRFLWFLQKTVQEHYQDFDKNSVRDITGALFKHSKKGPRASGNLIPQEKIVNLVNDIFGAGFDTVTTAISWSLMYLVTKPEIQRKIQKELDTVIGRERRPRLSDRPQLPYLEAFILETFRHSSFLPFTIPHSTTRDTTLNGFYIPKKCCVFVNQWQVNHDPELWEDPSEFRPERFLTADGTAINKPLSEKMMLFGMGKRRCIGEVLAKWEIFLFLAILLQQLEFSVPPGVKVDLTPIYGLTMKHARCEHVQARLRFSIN
Lysosomal acid glucosylceramidase (Homo sapiens), sequence (P04062 whole entry, looked up): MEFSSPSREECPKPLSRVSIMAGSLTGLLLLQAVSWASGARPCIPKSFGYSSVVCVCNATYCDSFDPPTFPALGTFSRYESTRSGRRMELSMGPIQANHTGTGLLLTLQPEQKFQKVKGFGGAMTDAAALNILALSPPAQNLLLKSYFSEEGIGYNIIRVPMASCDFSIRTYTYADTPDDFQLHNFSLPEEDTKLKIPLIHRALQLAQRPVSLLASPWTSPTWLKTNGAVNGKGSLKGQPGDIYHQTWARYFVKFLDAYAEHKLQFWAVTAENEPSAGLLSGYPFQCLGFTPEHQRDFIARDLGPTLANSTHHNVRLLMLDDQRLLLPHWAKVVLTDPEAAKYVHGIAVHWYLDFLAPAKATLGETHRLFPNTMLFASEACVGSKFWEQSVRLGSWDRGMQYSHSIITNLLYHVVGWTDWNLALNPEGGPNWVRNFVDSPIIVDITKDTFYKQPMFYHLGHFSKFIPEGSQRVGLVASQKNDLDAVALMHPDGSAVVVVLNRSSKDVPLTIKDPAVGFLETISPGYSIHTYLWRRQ

For COc1cccc(C(=O)NCCN2CCN(c3ccc(Cl)cc3)CC2)c1, the activity change, negative = inhibition ([1]; at 38 µM (top of the series)) was -7.5% (inactive), the Potency [2] was 12.6 µM (active) and the activity change, negative = inhibition [3] was 2.58% (inactive). The activity, negative = inhibition ([4]; at 38 µM (top of the series)) was 0.921% (inactive), the Potency [5] was > 46 µM (inactive) and the Potency [6] was > 46 µM (inactive).
In the case of O=C(O)c1ccccc1Nc1cccc(C(F)(F)F)c1, the activity change, negative = inhibition ([1]; at 17.2 µM (top of the series)) is reported as -4.38% (inactive) and -13.2% (inactive), the Potency [2] is reported as 3.98 µM (active) and the activity change, negative = inhibition [3] is reported as -44% [at 17.2 µM] (inactive). The activity, negative = inhibition ([4]; at 17.2 µM (top of the series)) was -14.4% (inactive) and -17.3% (inactive), the Potency [5] was > 20.6 µM (inactive) and the Potency [6] was > 20.6 µM (inactive). For the same compound, the Potency [7] was “inactive”.
For N[C@H](CCCP(=O)(O)O)C(=O)O, the activity change, negative = inhibition ([1]; at 38 µM (top of the series)) was -8.4% (inactive), the Potency [2] was “inactive and 31.6 µM (active) and 25.1 µM (active)” and the activity change, negative = inhibition [3] was -6.29% (inactive). The activity, negative = inhibition ([4]; at 38 µM (top of the series)) was 14.7% (inactive), the Potency [5] was > 46 µM (inactive) and the Potency [6] was > 46 µM (inactive). For the same compound, the Potency [7] was “inactive”.
With Nc1cc(-c2ccncc2)c[nH]c1=O the activity change, negative = inhibition ([1]; at 17.2 µM (top of the series)) was -9.46% (inactive), the Potency [2] was 15.8 µM (active) and the activity change, negative = inhibition [3] was -1.83% [at 17.2 µM] (inactive). The activity, negative = inhibition ([4]; at 17.2 µM (top of the series)) was -17.5% (inactive), the Potency [5] was > 20.6 µM (inactive) and the Potency [6] was > 20.6 µM (inactive). The Potency [7] was “inactive”.
For CN(C)c1nc(N)c(C(=O)N=C(N)N)nc1Cl, the activity change, negative = inhibition ([1]; at 38 µM (top of the series)) was 10.7% (inactive), the Potency [2] was 1 µM (active) and the activity change, negative = inhibition [3] was -15.7% (inactive). For the same compound, the activity, negative = inhibition ([4]; at 38 µM (top of the series)) was 19% (inactive), the Potency [5] was > 46 µM (inactive) and the Potency [6] was > 46 µM (inactive).
With CN(C)c1ccc(C(=C2C=CC(=[N+](C)C)C=C2)c2ccccc2)cc1 the Potency [8] was > 11.4 µM (inactive), the activity change, negative = inhibition ([1]; at 7.69 µM (top of the series)) was 0.139% (inactive) and the Potency [9] was 1.14 µM (active). The Potency [10] was 0.0233 µM (active), the Potency [11] was 0.244 µM (active) and the Potency [12] was 0.494 µM (active). The Potency [13] was 0.458 µM (active), the Potency [14] was 0.052 µM (active) and the Potency [5] was > 46 µM (inactive). The Potency [6] was > 9.22 µM (inactive), the activity change, negative = inhibition [7] was -22.8% [at 11.4 µM] (inactive) and the Potency [15] was 0.0316 µM (active). For the same compound, the Potency [16] was 0.2 µM (active), the Potency [17] was 6.31 µM (active) and the Potency [18] was 0.0794 µM (active). For the same compound, the Potency [19] was 0.1 µM (active) and the Potency [20] was 0.2 µM (active).
With CN1[C@@H]2CC[C@H]1CC(OC(c1ccccc1)c1ccccc1)C2 (some centres undefined) the Potency [8] was > 11.4 µM (inactive), the activity change, negative = inhibition ([1]; at 7.69 µM (top of the series)) was 12.3% (inactive) and the Potency [2] was “inactive”. For the same compound, the activity change, negative = inhibition [3] was -83.5% [at 7.69 µM] (active), the activity, negative = inhibition ([4]; at 7.69 µM (top of the series)) was 0.0599% (inactive) and the activity, negative = inhibition ([4]; at 38 µM (top of the series)) was -14.8% (inactive). The Potency [5] was > 46 µM (inactive), the Potency [6] was > 46 µM (inactive) and > 9.22 µM (inactive) and the Potency [7] was “inactive”.
